The panel holds about 83,000 compounds, 20% with a hit somewhere; the sample as a whole holds those more often.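 Note: values are percent growth. 100 is the growth of untreated cells, values between 100 and 0 indicate rising inhibition; between -100 and 0 indicates cell death.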 Unmarked numbers belong to inactive results. Calls of active or inactive are those of the source. How the source made its calls: active means growth percent below 10; inactive means the rest.

What all share (experiment): NCI-60 one-dose screen, 48 h (100 = growth as untreated, 0 = no growth, -100 = all killed)
Common to all, as to settings: 10 µM

The test system of assay [1] is DU-145 prostate.
The test system of assay [2] is K-562 leukemia.
Assay [3] concerns MALME-3M melanoma.
Assay [4] deals with MDA-MB-231 breast.
For assay [5], the system named is RXF 393 renal.
Assay [6] relates to SF-268 CNS.
Assay [7] relates to SF-295 CNS.
The test system of assay [8] is SF-539 CNS.
Assay [9] has as its system UACC-257 melanoma.
Assay [10] deals with M14 melanoma.
In assay [11] the test system is HCT-15 colon.
For assay [12], the system named is HT29 colon.
The subject of assay [13] is SNB-75 CNS.
The test system of assay [14] is SNB-19 CNS.
In assay [15] the test system is U251 CNS.
The subject of assay [16] is PC-3 prostate.
Assay [17] deals with SK-MEL-5 melanoma.
For assay [18], the system named is UACC-62 melanoma.
The subject of assay [19] is LOX IMVI melanoma.
The test system of assay [20] is SK-MEL-28 melanoma.

For the compound `CN(C)CCOc1ccccc1NC1=C(Cl)C(=O)C(Nc2ccccc2OCCN(C)C)=C(Cl)C1=O`, the growth in assay [1] is 84.7%; in assay [2] it was -12.6% (active); in assay [3], 64.7%; in [4] it was 53.1%; in [5], 68.5%; in [6], 86%. Also, the growth in assay [7] was 103%; in [8] it was 101%; in [9], 85.2%; in assay [10] it was 92.9%; in [11], 79.7%; in assay [12], 15%. In addition, the growth in assay [13] is 107%; in [14], 93.9%; in assay [15], 68.6%; in assay [16] it was 84.3%; in assay [17], 93.6%; in assay [18], 95.6%. In addition, the growth in [19] is -65.7% (active); in assay [20] it was 109%.

For the compound `CCOC(=O)c1cc(C(=O)c2cc(OC)c(OC)c(OC)c2)n2c1ccc1c3cccnc3ccc12`, the growth in [1] was 89.3%; in assay [2], 12.9%; in [3] it was 79.3%; in assay [4], 69.5%; in [5], 66.8%; in [6], 69.9%. The growth in assay [7] was 63.4%; in assay [8], 55.5%; in assay [9], 73.4%; in [10], 31.6%; in assay [11] it was 41.4%; in assay [12], 19.5%. Also, the growth in assay [13] was 64.7%; in assay [14], 71.9%; in assay [15], 51%; in [16], 63.9%; in assay [17] it was 34.1%; in assay [18], 57.5%. For the same compound, the growth is 46.9% in assay [19] and 80.2% in assay [20].

`Nc1nccc(OCCO)n1`: the growth in [1] is 104%; in assay [2] it was 99.3%; in assay [3] it was 108%; in assay [4], 108%; in assay [5], 117%; in [6], 101%. The growth in [7] is 97.5%; in assay [8], 101%; in [9], 97.6%; in assay [10] it was 102%; in [11], 98.4%; in assay [12], 88.3%. For the same compound, the growth in assay [13] is 89.5%; in assay [14], 101%; in assay [15], 107%; in assay [16] it was 103%; in assay [17], 99.2%; in assay [18] it was 106%. For the same compound, in assay [20], the growth is 112%.

`O=C(CCCSc1nc(-c2ccc(Cl)cc2)cc(-c2ccc(Cl)cc2)n1)NO`: the growth in assay [1] is 15.1%; in assay [2], 5.07% (active); in assay [3], 2.37% (active); in [4], 14.6%; in assay [5] it was -15.3% (active); in [6], 11.6%. The growth in assay [7] was -4.84% (active); in assay [8], -23% (active); in [9], 13.2%; in assay [10] it was -15.5% (active); in assay [11], 17.6%; in assay [12], 23.2%. The growth in assay [13] was 13.7%; in assay [14], 17.7%; in [15], 17.2%; in assay [16] it was 21%; in assay [17] it was -31.7% (active); in assay [18], -10.7% (active). Also, the growth in assay [19] was -2.15% (active); in assay [20], 25%.

In the case of `O=C(O)c1cn(C2CC2)c2cc(N3CCN(C(=O)c4cc(-c5ccc(Cl)cc5)nc5ccccc45)CC3)c(F)cc2c1=O`, the growth in assay [1] was 105%; in assay [2] it was 83.7%; in assay [3] it was 107%; in assay [4], 76.3%; in assay [5], 73.6%; in [6] it was 89%. In addition, the growth is 91.3% in [7]; 93.8% in assay [8]; 107% in assay [9]; 84.4% in assay [10]; 90.8% in assay [11]; 96.1% in [12]. In addition, the growth in [13] is 77.2%; in [14] it was 86%; in [15] it was 96%; in assay [16] it was 70.7%; in assay [17], 85.4%; in assay [18] it was 66.6%. The results for the growth in [19] and in [20] were 63.4% and 96.6%, respectively.

With `NS(=O)(=O)Oc1ccc(NC(=O)C2CCCCCC2)cc1`, the growth is 117% in assay [1]; 96.1% in [2]; 102% in [3]; 103% in assay [4]; 116% in [5]; 98.5% in assay [6]. Further, the growth in assay [7] is 99%; in assay [8], 98.3%; in assay [9], 100%; in [10], 108%; in [11] it was 100%; in assay [12], 108%. The growth is 96.1% in [13]; 101% in assay [14]; 100% in assay [15]; 96.5% in [16]; 101% in assay [17]; 99.7% in assay [18]. The growth was 98.8% in [19] and 104% in assay [20].

Regarding `CC(C)N(CCOc1ccc(-c2nc3sccn3c2-c2ccnc(S(C)(=O)=O)n2)cc1)C(C)C`, the growth was 99.9% in assay [1]; 62.9% in [2]; 102% in assay [3]; 75.4% in [4]; 93.2% in assay [5]; 96.3% in assay [6]. For the same compound, the growth in assay [7] was 108%; in assay [8], 95.4%; in assay [9], 78.4%; in [10], 112%; in assay [11], 92.8%; in [12] it was 60.3%. Further, the growth in assay [13] is 83.5%; in [14] it was 107%; in assay [15], 91.4%; in assay [16], 62.5%; in assay [17], 39.2%; in assay [18], 83.9%. The growth in assay [19] was 72.7%; in [20], 104%.

The record behind these values is PubChem BioAssay (NCI).
